Bioassay records deposited in PubChem by National Center for Advancing Translational Sciences (NCATS).
Hits are enriched below; roughly 6.2% of the tested compounds scored in any of these assays.
Gal4-VP16 FLuc: inhibits Gal4-VP16 luciferase reporter, ROR gamma counter-screen | Drosophila S2 Gal4-VP16 UAS-luciferase, luminescence, 20 h | 3.5% of 310,000 active | Potency, µM (highest dose often 53.6 µM), inactives show at the highest dose activity, negative = inhibition, usual class: inhibitors;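 also: Gal4-VP16 expression switched on by copper sulfate through the metallothionein promoter; nearly all actives have a fitted effect of over 50% in size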
KinaseGlo FLuc: Kinase-Glo luciferase inhibition (counter-screen); 0.28% of 200,000 active; Q27757; Kinase-Glo luciferase, ATP luminescence, 8 min; AID 1379; Potency, µM (doses to about 38.3 µM), for the others: top-dose activity change, negative = inhibition, most hits filed as inhibitors; also: nearly all actives have a fitted effect of over 60% in size
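Recombinant Kinase-Glo luciferase, 10 uM ATP (linear range), luciferin; imidazole pH 7.2 / KCl / MgCl2 / Tween / BSA buffer; 8 min RT; luminescence.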
RORg inh: inhibitors of mouse ROR gamma transcriptional activity; AID 2551; Potency, µM (top dose mostly 53.6 µM), inactives show at the top dose activity change, negative = inhibition, hits mostly inhibitors; 5.4% of 310,000 active; P51450; Drosophila S2 Gal4-RORgamma UAS-luciferase reporter, 20 h; also: nearly all actives have a fitted effect of over 60% in size
Target sequence (P51450 whole entry, looked up, the tested form may be a part): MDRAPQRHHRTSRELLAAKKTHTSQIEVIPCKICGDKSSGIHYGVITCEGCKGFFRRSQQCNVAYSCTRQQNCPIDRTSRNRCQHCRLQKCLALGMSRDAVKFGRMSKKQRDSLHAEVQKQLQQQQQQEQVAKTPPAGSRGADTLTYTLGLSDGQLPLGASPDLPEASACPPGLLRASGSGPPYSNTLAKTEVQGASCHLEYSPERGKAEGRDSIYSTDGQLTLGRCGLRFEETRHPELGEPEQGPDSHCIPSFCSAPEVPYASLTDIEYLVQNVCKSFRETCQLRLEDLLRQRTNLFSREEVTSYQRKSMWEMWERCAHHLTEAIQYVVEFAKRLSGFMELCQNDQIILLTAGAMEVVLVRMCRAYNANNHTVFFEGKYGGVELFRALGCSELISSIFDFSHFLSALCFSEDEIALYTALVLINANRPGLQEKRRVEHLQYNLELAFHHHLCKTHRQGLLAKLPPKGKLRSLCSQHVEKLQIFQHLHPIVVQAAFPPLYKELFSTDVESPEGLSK
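Using a luciferase readout, inhibitors were identified by reduced reporter activity in Drosophila cells coexpressing a copper-inducible Gal4–ROR gamma fusion and UAS-driven Photinus luciferase, incubated 20 hr after 700 uM copper sulfate.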
Starred values were filed as active, the others as inactive; ? = inconclusive; · = not tested or not shown; [ ] = remark or other dose. Calls follow the shape of the dose curve; as a rule, active = well fitted curve in the direction sought with a large enough effect; inconclusive = small, poorly fitted or top-dose-only effect, or another doubt; inactive = no such curve, though single readings can be large; an effect the other way counts as inactive or inconclusive. % is scaled to controls: 0 for no effect and ±100 for the full control effect; potency is read from the fitted curve at half-maximal effect.

SMILES	Gal4-VP16 FLuc	KinaseGlo FLuc	RORg inh
O=C(CSc1nnc(C2COc3ccccc3O2)o1)Nc1nccs1 (stereo not given)	22.4µM*	3.0%	?
O=C(N/N=C/c1cc([N+](=O)[O-])ccc1O)c1cccc(N2CCCC2=O)c1	3.16µM*	·	2.24µM*
NC1=NCCCC1	3.4%	1.7%	-5.1%
O=C(COC(=O)C1COc2ccccc2O1)Nc1cccc(S(=O)(=O)N2CCCCC2)c1 (stereo not given)	-6.0%	5.7%	2.7%
Cc1ccc(NC(=O)CCN2CCN(C)CC2)cc1	-5.7%	·	?
c1ccc2nc(C3=NCCN3)ccc2c1	-23.5%	-4.5%	-13.7%
CCn1c(C)nc2cc(C(=O)N/N=C(\C)c3ccc(OC)cc3O)ccc21	2.82µM*	7.3%	1µM*
O=C(CC1COc2ccccc2O1)NC1CCCCC1 (stereo not given)	17.7%	1.4%	29.7%
Fc1ccc(CNC(=S)Nc2cccc(Cl)c2)cc1	11.2µM*	0.8%	5.62µM*
Cc1c(C(=O)N2CCCC2)sc(NC(=O)c2ccc(Cl)cc2)c1C#N	-15.1%	0.9%	?
S=C(Nc1cccc(Cl)c1Cl)NC1CCN(Cc2ccccc2)CC1	?	·	-41.4%
O=C(c1ccncc1)N1N=C(C2CCCCC2)CC1(O)C(F)(F)F (stereo not given)	?	-1.8%	-25.7%
O=C(O)CCSc1ncnc2sc(-c3ccccc3)cc12	5.01µM*	·	1.78µM*
S=C(NCCc1c[nH]c2ccccc12)NC1CCCCC1	-26.0%	3.8%	14.1µM*
COc1ccc2c(c1)O[C@@H](c1cccc(C(F)(F)F)c1)[C@H](OC(=O)Nc1ccc(C)c(Br)c1)C2=O	-5.6%	-1.7%	3.2%
O=C(Cc1ccc([N+](=O)[O-])cc1)NCC1CCCO1 (stereo not given)	7.9%	-1.3%	-11.5%
O=C(NC(=S)Nc1ccccc1N1CCOCC1)c1ccccc1F	20µM*	·	12.6µM*
Cc1ccc(/C=N/N=C/c2ccc(C)s2)s1	-23.6%	0.3%	7.94µM*
Nc1ccn(Cc2cccc(F)c2)n1	-0.9%	-2.8%	6.8%
Cn1c(=O)c(=O)n(C)c2cc(S(=O)(=O)N3CCCC3C(=O)Nc3ccccc3F)ccc21 (stereo not given)	1.2%	·	-14.1%
C=CCC1(CC=C)CCCN1C(=O)c1cc(COc2ccc(C)nc2)on1	8.91µM*	·	?
OCCNc1ncnc2c1c(-c1ccccc1)c(-c1ccccc1)n2Cc1ccco1	16.2%	-0.7%	-32.3%
COc1ccc2[nH]c3c(Cl)ncnc3c2c1	3.4%	·	?
COc1cc(/C=C/c2ccc3c(Br)cc(Br)c(O)c3n2)ccc1O	0.316µM*	·	0.398µM*
COc1ccc(N2CCN(Cc3nc4c(c(=O)[nH]c(=O)n4C)n3CC(C)=O)CC2)cc1	-6.2%	0.3%	24.4%
SMILES	Gal4-VP16 FLuc	KinaseGlo FLuc	RORg inh
COc1cc(NC(=O)CCCC(=O)OCC(F)(F)C(F)F)nc(OC)n1	-4.0%	14.1%	-1.1%
Cc1ccc(CC2SC(=O)NC2=O)cc1Cl (stereo not given)	-14.9%	-2.9%	?
O=C(COc1cccc2ccccc12)Nc1nc2ccccc2[nH]1	11.2µM*	-3.2%	10µM*
COCC1CCN(C(=O)c2cc(COc3ccc(-n4cncn4)cc3)on2)CC1	-9.6%	·	22.5%
Cc1ccc(/C=N/NC(=O)CSc2nc3ccccc3s2)o1	4.1%	-1.8%	-32.6%
CCCNC(=S)Nc1ccc(Cl)cc1C	?	-2.7%	7.08µM*
CC1(C)CC(=O)C=C(Nc2ccc(Cl)c(Br)c2)C1	-11.3%	·	?
COc1cccc(C(=O)Nc2nnc(SCC(=O)Nc3ccc(NC(C)=O)cc3)s2)c1	?	·	11.2µM*
O=C(O)[C@@H]1[C@@H](C(=O)Nc2ccccc2)[C@@H]2C=C[C@@H]1O2	·	-4.5%[7.66 µM]	·
C=CC[C@@H]1C=C[C@@H](O/N=C\[C@@H](NS(=O)(=O)c2ccc(C)cc2)[C@H](C)/C=C\CC(=O)OC)[C@@H](CO)O1	5.9%[10 µM]	·	5.6%[10 µM]
CCN1C(=O)NC2C1N(S(C)(=O)=O)CCN2S(C)(=O)=O (stereo not given)	-8.6%	-2.5%	-13.0%
CC(=O)N1CC(C)Oc2ccc(S(=O)(=O)Nc3ccc(Cl)cn3)cc21 (stereo not given)	-4.3%	·	29.0%
COc1cccc(C(=O)NC(=O)Nc2cc(C)on2)c1	-10.1%	-0.7%	34.2%
O=[N+]([O-])c1ccc(N2CCCCC2)c(-c2nn[nH]n2)c1	-12.6%	1.2%	-0.5%
COCCn1c(C)cc(C(=O)COC(=O)c2cc3c(s2)CCC3)c1C	22.6%	-4.3%	-1.6%
COc1ccc(/C=C/C(=O)c2ccoc2)cc1	4.5%	-7.2%	9.2%
CN1CCN(c2ncc3nc(-c4cccc(C#N)c4)c(=O)n(Cc4ccc(F)cc4)c3n2)CC1	20µM*	·	?
Cc1cccc2c1c1ccc3c(c1n2C)C(=O)C=CC3=O	-10.1%	·	26.6%
CC[C@H](C)[C@H](NC(=O)[C@H](CC(C)C)NC(=O)[C@H](CO)NC(=O)[C@H](CCC(=O)O)NC(=O)[C@H](CC(C)C)NC(=O)[C@H](Cc1ccc(O)cc1)NC(=O)[C@H](CCCCN)NC(=O)[C@H](CCCCN)NC(=O)[C@H](C)NC(=O)[C@H](CO)NC(=O)[C@H](CC(C)C)NC(=O)[C@H](CCC(N)=O)NC(=O)CNC(=O)[C@H](CC(C)C)NC(=O)[C@H](CC(C)C)NC(=O)[C@H](CCCNC(=N)N)NC(=O)[C@H](CO)NC(=O)[C@H](Cc1ccccc1)NC(=O)[C@H](CC(=O)O)NC(=O)[C@H](CO)NC(=O)[C@@H](NC(=O)[C@H](Cc1ccccc1)NC(=O)[C@@H](NC(=O)CNC(=O)[C@H](CC(=O)O)NC(=O)[C@H](C)NC(=O)[C@@H](N)Cc1cnc[nH]1)C(C)C)[C@@H](C)O)C(N)=O	5.2%	·	18.6%
Cc1cc(-c2c(C)[nH]n(-c3ccccc3)c2=O)n[nH]1	1µM*	0.1%	0.398µM*
COc1ccc(CCCC(=O)Nc2ccc(F)cc2)cc1	-12.0%	1.0%	12.4%
Cc1occc1C(=O)N1N=C(C2CC2)CC1(O)C(F)(F)F (stereo not given)	?	-1.6%	7.94µM*
CCOc1ccc(C(C(=O)NC2CCCC2)N(CCCO)C(=O)c2ccc(-c3ccccc3)[nH]2)cc1 (stereo not given)	2.5%	-2.6%	31.3%
C=CCn1c(SCC#N)nnc1-c1ccc2ncccc2c1	-3.1%	·	10.4%
COc1cccc(CN(C)C(=O)c2cc(COc3c(F)cccc3F)on2)c1	-17.6%	-7.4%	17.0%
SMILES	Gal4-VP16 FLuc	KinaseGlo FLuc	RORg inh
OCCCNC(=S)Nc1ccc(Br)cc1Cl	29.3%	·	7.9%
CCCS(=O)(=O)c1nc(S(=O)(=O)c2ccc(C)cc2)c(N2CCc3ccccc3C2)s1	?	0.7%	8.91µM*
COc1ccc(C(=O)N2c3ccccc3CC2C)cc1OC (stereo not given)	7.8%	-1.1%	-0.8%
Cc1ccccc1C(=O)Nc1nnc(-c2ccc(C(C)(C)C)cc2)s1	-18.2%	0.6%	-17.1%[10 µM]
O=C(O)c1ccc(OCc2ccccc2)c(Cl)c1	·	-4.1%[7.66 µM]	·
COc1cc(NC(=S)NC(=O)c2cccs2)ccc1NC(=O)C(C)C	?	-1.8%	12.6µM*
COc1cccc(CNC(=O)c2ccncc2)c1	3.1%	·	10.8%
COc1cccc(/C=C2\SC(=S)N(CCCC(=O)N3CCCCC3)C2=O)c1	12.6µM*	·	4.47µM*
Cc1ccc2cc(CN(CC3CCCO3)C(=O)c3cccs3)c(=O)[nH]c2c1 (stereo not given)	2.3%	·	14.6%
COc1ccc(/C=C/C(=O)Nc2ccc(OC)nc2)cc1	0.2%	2.8%	2.3%
Cc1cccc(C(=O)Nc2nnc(-c3ccc(C(C)(C)C)cc3)s2)c1	4.3%	-5.0%	14.1µM*
COc1ccc(F)cc1C(=O)C1CCCN(Cc2c(C)n(C)n(-c3ccccc3)c2=O)C1 (stereo not given)	3.2%	-1.2%	-6.6%
CCOc1ccc(N2C(=O)CC(N(Cc3ccco3)C(C)=O)C2=O)cc1 (stereo not given)	-5.9%	-0.1%	21.6%
COc1cc(C(=O)NNC2=CC(=O)CC(C)(C)C2)cc(OC)c1OC	1.1%	0.0%	2.9%
O=C(O)[C@H]1O[C@@H](Oc2ccc3ccc(=O)oc3c2)[C@H](O)[C@@H](O)[C@@H]1O	3.6%	·	0.4%
COc1ccc2nc(C)cc(SCC(=O)N/N=C/c3ccccc3)c2c1	9.9%	1.3%	-4.9%[10 µM]
